Screens: PubChem, several laboratories
Bim-Mcl-1: inhibitors of Bim peptide binding to Mcl-1, primary screen, biochemical, bead-based flow cytometry, multiplex; Induced myeloid leukemia cell differentiation protein Mcl-1 (Homo sapiens), Q07820; Bim peptide-Mcl-1 binding; inhibition, % at 10 µM; 190,000 tested, 0.1% active; in the data active = inhibition above about 40%;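 note: 0% = no compound tracer wells and 100% = peptide blocker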
Target sequence (Q07820 whole entry, looked up): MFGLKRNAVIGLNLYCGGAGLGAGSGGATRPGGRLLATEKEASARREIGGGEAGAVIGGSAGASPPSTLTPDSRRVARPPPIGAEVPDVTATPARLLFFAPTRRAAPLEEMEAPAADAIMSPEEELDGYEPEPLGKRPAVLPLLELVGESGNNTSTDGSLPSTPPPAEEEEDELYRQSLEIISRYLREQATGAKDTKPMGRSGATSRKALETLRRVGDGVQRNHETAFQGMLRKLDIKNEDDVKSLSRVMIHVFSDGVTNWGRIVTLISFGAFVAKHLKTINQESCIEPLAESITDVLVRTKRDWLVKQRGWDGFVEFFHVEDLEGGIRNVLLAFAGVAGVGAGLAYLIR
Mcl1 Bid PPI: Mcl-1/Bid binding inhibitors, primary screen, biochemical, TR-FRET, 1536-well. Induced myeloid leukemia cell differentiation protein Mcl-1 (Homo sapiens), Q07820. TR-FRET Mcl-1/Bid-Dy647 peptide binding. inhibition, % at 21.7 µM. 220,000 tested, 0.97% active. AID 1021, 2008;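 active = compounds that cut the binding signal by more than half at the single screening dose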;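 note: His-tagged Mcl-1 with europium anti-His antibody binding Bid BH3 peptide; 0% = Mcl-1 plus peptide wells and 100% = peptide-only wells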
Hck Nef HTS: inhibitors of Nef-activated human Hck kinase, primary screen, biochemical, Z-Lyte FRET, 384-well, Hck-YEEI. Tyrosine-protein kinase HCK (Homo sapiens), P08631. Recombinant Hck-YEEI plus Nef, Z-Lyte FRET kinase assay. inhibition, % at 20 µM. 220,000 tested, 0.68% active. AID 463187, 2010;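 active = Hck-Nef kinase inhibition above about 50%, limit read from the data; inactive = inhibition below that limit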;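 note: 0% = DMSO with Hck plus Nef and 100% = Hck alone without Nef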
Mcl1 Noxa PPI: Mcl-1/Noxa binding inhibitors, primary screen, biochemical, TR-FRET, 1536-well | Induced myeloid leukemia cell differentiation protein Mcl-1 (Homo sapiens), Q07820 | TR-FRET Mcl-1/Noxa peptide binding, 2 h | inhibition, % at 21.7 µM | 220,000 tested, 1.5% active;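 active = compounds that cut the protein-peptide binding signal by more than 50% relative to plate controls in a single-dose test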;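 note: His-tagged Mcl-1 with rhodamine Noxa BH3 peptide and terbium anti-His antibody; 0% = Mcl-1 plus Noxa peptide wells and 100% = peptide-only wells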
Pf gametocyte: late stage P. falciparum gametocyte viability inhibitors, primary screen, ATP luminescence, HTS | P. falciparum stage V gametocytes, 24 h | inhibition, % at 10.9 µM | 150,000 tested, 0.065% active | AID 743093, 2013;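 active = inhibition above the mean plus 3 SD of compounds within the control limits, set per campaign, cut at about 38% in these data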;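 note: 0% = DMSO wells and 100% = medium only without gametocytes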
14-3-3 Bad PPI: inhibitors of 14-3-3 zeta/Bad binding, primary screen, biochemical, TR-FRET, bovine 14-3-3 zeta. TR-FRET 14-3-3zeta/Dy647-pBad peptide displacement, 1 h. inhibition, % at 21.7 µM. 220,000 tested, 0.71% active;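 active = inhibition above about 70%, limit read from the data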;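 note: 0% = full 14-3-3 plus peptide FRET controls and 100% = background without 14-3-3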
Target sequence (P63103 whole entry, looked up): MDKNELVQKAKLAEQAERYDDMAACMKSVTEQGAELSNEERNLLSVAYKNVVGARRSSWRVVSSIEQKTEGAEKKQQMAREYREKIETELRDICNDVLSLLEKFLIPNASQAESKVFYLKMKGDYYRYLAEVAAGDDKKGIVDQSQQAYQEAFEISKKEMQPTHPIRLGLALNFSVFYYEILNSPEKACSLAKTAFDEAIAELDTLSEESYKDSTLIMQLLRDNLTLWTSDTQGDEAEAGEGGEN
* = called active by the depositor; . = no result given; [ ] = another dose, or the depositor's remark. Most compounds without a hit are left out; they make up all but 2.9% or so of the library.

SMILES | Bim-Mcl-1 | Mcl1 Bid PPI | Hck Nef HTS | Mcl1 Noxa PPI | Pf gametocyte | 14-3-3 Bad PPI
COc1cccc(/C(O)=C2/C(=O)C(=O)N(Cc3ccco3)C2c2ccncc2)c1 (centres undefined) | -1.0 | -79.9 | -0.4 | 15.1 | -8.4 | 60.1
O=C(NCCc1ccccc1)C(=O)NN=C1CCCC1 | 0.0 | 9.3 | -2.2 | 9.7 | . | -5.0
COc1ccc(N2C(C)=CS/C2=C(/C#N)c2nnc(N3CCOCC3)n2-c2ccccc2)cc1 | -2.0 | 16.4 | 0.4 | 25.2 | . | 83.8*
CC1CC(=O)Nc2ccccc2N1S(=O)(=O)c1ccc(Br)cc1 (centres undefined) | 3.0 | -31.0 | 1.4 | 37.0 | . | .
COc1ccc(CN2C(=O)CN=C2Nc2cccc(C)c2C)cc1 | -1.0 | -9.7 | -0.1 | 22.7 | -22.0 | 81.9*
CNC(=O)Cc1nc2ccccc2n1CC(=O)Nc1cc(C)cc(C)c1 | 0.0 | -23.1 | 6.7 | 8.8 | -9.7 | -18.4
CC1CN(Cc2c(O)ccc3c(=O)c(-c4ccccc4)coc23)CC(C)O1 (centres undefined) | 0.0 | -11.5 | 22.4 | 6.8 | 3.9 | -3.5
O=[N+]([O-])c1cccc(C2Nc3cccc4cccc(c34)N2)c1 | -3.0 | -18.7 | 1.5 | 50.0 | 15.1 | -17.2
COC(=O)c1cc(=O)n(Cc2ccc(OC)c(OC)c2)c(=Nc2ccc(F)cc2)s1 | -1.0 | -9.4 | 3.5 | 2.1 | . | -0.9
CCC1(C)Cc2ccccc2/C(=C/C(=O)N2CCCCC2)N1 (centres undefined) | -1.0 | -83.8 | 0.1 | 9.2 | . | 77.0*
Clc1ccc(OCCOCCN2CCCCC2)c(Br)c1 | 0.0 | 62.4* | 1.4 | 33.8 | 3.7 | 69.6
Cc1cc(C(F)(F)F)nn1CC(=O)NCc1cccs1 | 0.0 | -26.1 | 21.5 | -6.2 | 5.0 | -3.6
Cc1cc(C)cc(C(=O)NCC(=O)OC(C)C(=O)N(C)c2ccccc2)c1 (centres undefined) | 0.0 | -37.6 | 20.5 | 7.8 | . | -7.5
COc1cccc(CNC(=S)Nc2cc(OC)ccc2OC)c1 | 1.0 | -37.5 | 5.2 | -8.4 | . | -5.9
Cc1ccccc1NC(=O)N1CCN(S(=O)(=O)c2ccccc2)CC1 | -2.0 | -21.2 | 5.6 | -11.2 | 6.3 | -10.3
CCOc1ccc(N2C(=O)CCC2=O)cc1 | 3.0 | -22.2 | 12.6 | 6.0 | . | -8.9
Cc1ccc(Nc2nc(-c3cccnc3)nc3ccccc23)cc1 | . | 10.8 | 15.2 | 42.2 | -12.8 | -2.7
CCCC1(CCC)NC(=O)N(CC(=O)c2cc(C)n(-c3ccc4c(c3)OCO4)c2C)C1=O | 25.0 | 51.4* | 0.9 | 7.7 | -15.5 | -4.6
O=C(O)c1cc(CN2CCOCC2)oc1-c1ccccc1 | -1.0 | -16.5 | 1.5 | 0.5 | 12.0 | 75.9*
CCOc1cccc(-c2nnc(SCC(=O)Nc3cc(OC)cc(OC)c3)n2N)c1 | 0.0 | 1.3 | 2.1 | -0.7 | -17.9 | -2.9
CCOCCCNc1ncc2c(n1)CC(c1ccc(C)cc1)CC2=O (centres undefined) | -2.0 | 8.4 | 0.9 | -13.5 | . | 13.6
Cc1cc(C)n2c(SC/C(O)=C(\C#N)c3nc4ccccc4[nH]3)nnc2n1 | -1.0 | -7.2 | 5.3 | 85.7* | 20.0 | -4.8
O=C(N=Nc1c(O)[nH]c2ccc(Cl)cc12)c1cc(-c2cccs2)nc2ccccc12 | -1.0 | 85.1* | 8.6 | 59.7* | -31.3 | 88.3*[fluorescence artefact?]
Cc1cc(NCc2ccccn2)nc2ccccc12 | -3.0 | -22.9 | -0.1 | 1.9 | -0.1 | 6.6
OC(CNCc1ccccc1Cl)C(F)(F)F (centres undefined) | 0.0 | -24.8 | 11.9 | 12.0 | . | 82.4*
SMILES | Bim-Mcl-1 | Mcl1 Bid PPI | Hck Nef HTS | Mcl1 Noxa PPI | Pf gametocyte | 14-3-3 Bad PPI
CCN(CC)Cc1c(O)ccc2c(C)c(CC(=O)OC)c(=O)oc12 | 0.0 | -14.9 | 73.2* | 20.9 | 32.8 | 8.6
CCN(CC)c1cc(C)c2cc(NC(=O)c3ccc(Br)o3)ccc2n1 | 1.0 | -16.6 | 0.4 | 60.5* | -5.4 | 3.2
Cc1cccc(C)c1N(CC(=O)Nc1cccc(N(C)S(C)(=O)=O)c1)S(C)(=O)=O | 0.0 | -23.1 | 1.9 | -6.3 | -0.1 | -5.9
COC(=O)c1cc(N2C(=O)C3C(C2=O)C2(C)C=CC3(C)O2)ccc1Cl (centres undefined) | 6.0 | -0.6 | 1.5 | 68.8* | . | 6.3
NC(=S)Nc1ccc(F)cc1F | . | 77.1* | -15.0 | -12.1 | -16.5 | -1.5
COc1ccc(-n2c(COc3ccccc3)nnc2SCc2ccc(C#N)cc2)cc1 | 0.0 | -5.7 | 0.3 | 6.3 | -34.3 | 1.9
O=C(/C=C/c1cc[n+](CC(=O)c2ccc3cccc4c3c2CC4)cc1)c1ccc2cccc3c2c1CC3 | . | 98.7* | 68.6* | 55.1* | . | 94.4*
COC(=O)c1sc2nc(C)cc(C)c2c1N | 0.0 | -40.9 | 16.9 | 14.4 | -3.8 | -14.4
O[C@@H](CNC[C@H](O)c1ccccc1)c1ccccc1 | 9.0 | -1.7 | -7.5 | -13.0 | . | 22.2
Cc1ccc(C)c(S(=O)(=O)Nc2ccc(O)c(Sc3ncn[nH]3)c2)c1 | . | -45.2 | 17.5 | 8.4 | 12.5 | 5.2
O=C(O)c1cc(O)c2c(c1)C(=O)c1cccc(O)c1C2=O | 36.0 | -24.6 | -0.3 | 61.2* | . | 74.2*
CC1(C)CC(=O)C(C(N)=NC(=O)c2ccccc2)=C(O)C1 | -3.0 | 2.2 | 18.1 | 9.8 | 7.5 | -0.3
CC(C)CC(=O)NC(=S)N(Cc1ccccc1)Cc1ccccc1 | 0.0 | -30.5 | -2.4 | 56.4* | . | -6.5
CCOC(=O)C1CCN(Cc2ccc(O)c(OC)c2)CC1 | -1.0 | 18.2 | 0.1 | 10.2 | -2.3 | 83.8*
NC(=O)C1CCN(C2=C(NS(=O)(=O)c3ccccc3)C(=O)c3ccccc3C2=O)CC1 | . | -19.3 | -0.6 | -1.0 | 2.9 | 1.8
COC(=O)c1cc2c(=O)n3ccccc3nc2n(Cc2cccnc2)c1=N | . | . | 46.9 | . | . | .
C[C@@H](C(=O)Nc1nc2ccc(F)cc2s1)N1C(=O)C2CC=CCC2C1=O (some centres undefined) | -2.0 | 94.6* | 15.6 | -7.6 | 25.2 | -5.4
Cc1ncc(CO)c(/C=N/NC(=O)c2ccc(Br)cc2)c1O | -6.0 | -76.1 | -4.4 | -9.0 | . | -5.2
N#C/C(=C\c1ccc(N2CCCCC2)c([N+](=O)[O-])c1)c1nn(-c2ccccc2)c(N)c1C#N | -6.0 | -6.4 | -1.6 | 13.5 | . | -3.8
COc1cc(OC)cc(-c2cc3nc(C)c(CCC(=O)O)c(C)n3n2)c1 | 0.0 | 61.8* | 18.4 | 33.0 | . | 66.3
O=C(Nc1nc2c(s1)CCCC2)C1COc2ccccc2O1 (centres undefined) | 0.0 | 9.6 | 7.6 | 15.4 | . | -4.6
Cc1cc(-c2ccco2)n2c(nc3ccccc32)c1C#N | 0.0 | 96.3* | -0.4 | -8.6 | -2.8 | -11.8
